Screen size: about 360,000 compounds; about 1,200 (0.33%) were called active. For the sample, actives were picked, then their nearest neighbours and some compounds at random. Unmarked numbers belong to inactive results. Cut-off read from the data, not from the text of the source: active = inhibition above about 37%; inactive = the rest.
target: Small ubiquitin-related modifier 1 (Homo sapiens) (UniProt P63165); assay: modulators of SUMO1 protein-protein interactions, primary screen, biochemical, uHTS (AID 602429); conditions: SUMO1 binding to a labelled peptide, TR-FRET, 1 h; at 20 µM; hits give high values
Sequence (P63165 whole entry, looked up): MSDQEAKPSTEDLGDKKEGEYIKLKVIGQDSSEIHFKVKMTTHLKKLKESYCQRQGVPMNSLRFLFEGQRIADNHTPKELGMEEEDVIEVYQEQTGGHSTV

SMILES	inhibition
CCOc1ccc(NC(=O)c2ccc(NC(=O)COC(=O)c3ccc(NC(=O)CC#N)cc3)cc2)cc1	58.6% (active)
O=C(COc1ccc(Cl)cc1)Nc1ccc2oc(=O)ccc2c1	4.58%
CC/C=C/C(=O)N1CC2(CC(c3cccc(NC(=O)CC)c3)=NO2)C[C@H]1C(N)=O (stereo not given in full)	0.0237%
COc1cccc(NC(=O)COc2cccnc2[N+](=O)[O-])c1	-32.4%
CCn1c(O)c2ccc(C(=O)N=NC(=O)c3cccnc3)cc2c1O	-19.8%
COc1ccc2c(-c3ccccc3)cc(SCC(=O)N(C)C3CCS(=O)(=O)C3)nc2c1 (stereo not given)	0.193%
Cn1c(=O)c2cc(S(=O)(=O)NCCC(=O)Nc3ccc(F)cc3F)ccc2n(C)c1=O	-1.62%
COc1cc(CCN=Cc2ccccc2O)c([N+](=O)[O-])cc1OC	-13%
COc1ccc(NC(=O)Cn2c(-c3ccc(OC)cc3)cn(-c3ccc(C)cc3)c2=O)cc1	5.25%
CC1(C)OC(=O)N2CCc3ccccc3C21C (stereo not given)	3.74%
CCCn1c(N)c(C(=O)CSc2nc3ccccc3c(=O)n2-c2ccc(OC)cc2)c(=O)[nH]c1=O	46.9% (active)
COc1ccc(NC(=S)N2CCC(NC(=O)c3cccc(F)c3)CC2)cc1	4.71%
CN1C(=O)c2ccccc2C(C(=O)NCCCN2CCCC2)C1c1c[nH]c2ccccc12 (stereo not given)	3%
COc1ccc(-c2csc(C(O)c3cccc(Cl)c3)n2)cn1 (stereo not given)	-2.47%
O=C(CSc1nc(C2CC2)nc2ccccc12)Nc1cccc(O)c1	45.7% (active)
Cc1ccc(SC(CC(=O)c2ccc(C(C)(C)C)cc2)C(=O)O)cc1 (stereo not given)	1.42%
O=C(COc1coc(CN2CCN(c3ccccc3)CC2)cc1=O)N1CCc2ccccc21	-4.23%
O=C(COc1ccc([N+](=O)[O-])cc1Cl)Nc1ccc2[nH]c(=O)[nH]c2c1	-14.3%
S=c1[nH]nc(-c2cccs2)n1/N=C/c1cn(-c2ccccc2)nc1-c1ccc(Cl)cc1	41.9% (active)
Cc1noc(C)c1-c1nc(CSc2ccc(Cl)cc2)no1	1.71%
CCOc1ccc(-n2c(SCC(=O)Nc3cc(C(=O)O)ccc3Cl)nc3ccccc3c2=O)cc1	19.1%
COc1cc(C2C(C(=O)Nc3ccccc3OC)=C(C)Nc3ncnn32)ccc1O (stereo not given)	-0.861%
O=C(O)c1ccccc1-c1ccccc1C(=O)Nc1ccccc1Br	-0.773%

SMILES	inhibition
O=S(=O)(c1ccccc1)N1CN(Cc2ccc(F)cc2)c2nc3ccccc3nc21	-3.38%
Cc1cccc(-[n+]2c(-c3cccc(Br)c3)[nH]c3nc4ccccc4nc32)c1	1.4%
O=C(NCc1ccco1)C(=O)c1cn(CC(=O)N2CCCCCC2)c2ccccc12	-6.74%
COc1ccc(-n2nnnc2SCC(=O)NCc2cccs2)cc1	43.1% (active)
CCCCN(C)CCNC(=O)C1CCCN(S(=O)(=O)c2cccc3nsnc23)C1 (stereo not given)	-32.8%
O=C(NC1CCCCC1)c1ccc(CNc2c(N3CCOCC3)c(=O)c2=O)cc1	-0.641%
CCCCCc1nnc(NC(=O)c2ccc(=O)n(C)n2)s1	-5.45%
O=C(Cn1cc2c(n1)CCCCC2)NCCN1CCOCC1	-0.24%
Nc1nc(Sc2ncccc2[N+](=O)[O-])n[nH]1	-26.7%
CC(=O)Nc1ccc(NC(=O)CSc2nnc(C3CC3)n2-c2ccccc2)cc1	3.94%
O=C(O)C(c1ccccc1)N1C(=O)/C(=C\c2ccc(-c3cccc(Cl)c3)o2)SC1=S (stereo not given)	75.9% (active)
Cc1ccccc1S(=O)(=O)Cc1ccc(C(=O)NCCN2CCCCC2C)o1 (stereo not given)	-2.78%
O=C(CCl)N(Cc1cccc([N+](=O)[O-])c1)c1cccc(Cl)c1	-8.32%
Oc1ccc(N=Cc2sc3ccccc3c2Cl)cc1	43.8% (active)
COc1ccc(Cl)cc1NC(=O)CCS(=O)(=O)c1ccc(Br)cc1	71% (active)
COc1ccc(CC(=O)Nc2ccc(-c3nnc(-c4ccc(C)cc4)o3)cc2)cc1	52% (active)
COCOCCn1cc(CN2CCS(=O)(=O)N(Cc3ccc(-c4ccccc4)cc3)C(CC(C)C)C2=O)nn1 (stereo not given)	3.98%
CCOc1ccc(NC(=O)c2ccc(NC(=O)CN3C(=O)C(=O)N(CC(C)C)C3=O)cc2)cc1	6.4%
Cc1nc([N+](=O)[O-])cn1CC(=O)Nc1ccc2c(c1)OCO2	-6.05%
O=C(NNC(=S)NC(=O)c1cn(-c2ccccc2)nc1-c1ccccc1)c1ccncc1	7.64%
CC(=O)O[C@H]1CC[C@@]2(C)[C@@H](CC[C@@H]3[C@@H]2CC[C@]2(C)[C@@H](C(C)(C)O)C[C@@H]32)C1	1.55%
CCN1CCCC1CNC(=O)c1cc2c(=O)n(C)c3ccccc3c2n1C (stereo not given)	46.4% (active)
Clc1ccc(C2=CSC3=Nc4cccc5cccc(c45)N23)cc1	55.4% (active)

SMILES	inhibition
O=C(CSc1nc2ccccc2c(=O)[nH]1)Nc1nc(-c2ccc(Br)cc2)cs1	94.3% (active)
CN(CC(=O)NC1CCN(Cc2ccccc2)CC1)S(=O)(=O)c1ccc(Cl)s1	0.847%
O=C(COC(=O)c1cccc(Cl)c1)Nc1ccc2[nH]c(=O)[nH]c2c1	3.54%
CCCC(C(=O)n1nc(C)cc1C)C(NS(=O)(=O)c1ccc(C)cc1)c1ccccc1 (stereo not given)	-1.84%
O=C(CCC1CCCN(C(=O)c2ccc(F)c(F)c2)C1)N1CCN(c2ccccn2)CC1 (stereo not given)	2.38%
O=C(CSc1nc(C2CC2)nc2ccccc12)Nc1ccc2c(c1)OCCO2	-1.95%
O=C(CN1CCCCCC1)Nc1c(Cl)cc(Cl)cc1Cl	-1.26%
CCCc1noc2c1/C(=N\O)CCC2	1.7%
Cc1ccc(NC(=S)NC(NC(=O)Cc2cccc3ccccc23)C(Cl)(Cl)Cl)cc1 (stereo not given)	0.772%
CCCc1nc(-c2cc3cc(C)ccc3[nH]c2=O)no1	-3.17%
Cc1ccc(NC(=O)Cn2sc3ccccc3c2=O)cc1	5.66%
COc1nc(N(C)C)nc(N2CC(=O)N(CCNS(=O)(=O)c3ccc(C)cc3)C2=N)n1	44% (active)
C=CCNC(=S)NNc1ncnc2sc3c(c12)CC(C)(C)OC3	-4.03%
C=C1c2c(Cl)ccc(O)c2C(O)=C2C(=O)[C@]3(O)C(O)=C(C(N)=O)C(=O)[C@@H](N(C)C)[C@@H]3[C@@H](O)C12 (stereo not given in full)	62.7% (active)
CSc1cc(C)n(-c2ccccc2C)c(=S)c1C(C)=O	-3.72%
O=S(=O)(NCCSc1ccccn1)c1ccc(Cl)cc1	-0.907%
O=C(COC(=O)c1cc(=O)[nH]c2ccccc12)Nc1nc(-c2cccc(Br)c2)cs1	2.92%
CC1(C)CC(=O)C(C=NCc2cccnc2)=C(O)C1	-0.212%
CCCCn1c(SCc2ncc(-c3ccccc3)o2)nc2cc(S(N)(=O)=O)ccc21	0.0839%
O=C(Cn1cnc2c(nnn2Cc2ccc(F)cc2)c1=O)NCc1ccc2c(c1)OCO2	1.22%
Cn1c2ccccc2c(=O)c2c(=O)n(Cc3ccco3)c(COc3ccccc3)nc21	42.3% (active)
O=c1c2cc([N+](=O)[O-])ccc2nc2n1CCC2	-38.3%
O=C(NCc1ccccc1)c1ccc(CNc2c(N3CCCC3)c(=O)c2=O)cc1	-2.77%

SMILES	inhibition
CCc1nc2ccc(C(=O)N(C)Cc3ccco3)cn2c1N(C)C(=O)Cc1ccccc1	3.29%
CCN1CCCC1CNC(=O)Cn1cnc2ccc(S(=O)(=O)N3CCC(C)CC3)cc2c1=O (stereo not given)	-2.59%
COCCNC(=O)Cn1cc2c(n1)CCCCC2	42.7% (active)
O=C(O)CC(CC(=O)N1CCOCC1)c1ccccc1 (stereo not given)	4.09%
CC(=O)c1c(C)[nH]c(C(=O)COC(=O)c2cccc(S(=O)(=O)N(C)c3ccccc3)c2)c1C	0.686%
O=C(Nc1cccc2c1CCCC2)c1ccc(F)cc1	-0.657%
COc1cc(C(=O)OCC(=O)NC23CC4CC(CC(C4)C2)C3)cc(OC)c1OC	5.78%
COc1ccc(-c2oc3ncn(Cc4ccco4)c(=N)c3c2-c2ccc(OC)cc2)cc1	-9.5%
Cc1cc(S(=O)(=O)c2cc3ccc(O)c(C)c3oc2=O)ccc1F	-12.4%
O=C(Nc1cccc(-c2nc3ccccc3[nH]2)c1)c1ccc(C(=O)Nc2cccc(-c3nc4ccccc4[nH]3)c2)cc1	56.6% (active)
Cc1cc(C)c2nc(NC(=O)C3CCCO3)sc2c1 (stereo not given)	-1.66%
O=C(NCCCN1CCOCC1)c1ccccc1NS(=O)(=O)c1ccc(F)cc1	2.97%
C=Cc1ccc(C(=O)N2CCCC(CCC(=O)N3CCN(c4ccccn4)CC3)C2)cc1 (stereo not given)	58.2% (active)
COc1nc(Oc2ccc(=O)n(C)n2)nc(N(C)C)n1	-2.1%
COc1ccc(-c2nnc(SC(C)C(=O)NC3CC3)o2)cc1 (stereo not given)	1.98%
O=C1c2ccccc2C(=O)C1C(=O)C1CC1	-16.1%
COC(=O)CNC(=O)c1ccc(OC2CCN(C(=O)C3CC3)CC2)cc1	-0.596%
CCCOC1CCCN(Cc2cn(C)nc2-c2ccccc2F)C1 (stereo not given)	5.15%
COc1ccc(C(=O)N/N=C(\C)CC(=O)Nc2ccc(Cl)cn2)cc1	-4.09%
CC1CCN(C(=O)COC(=O)c2cc(=O)[nH]c3ccccc23)CC1	-34.7%
CCC(C(=O)N1CCOCC1)n1c(C(=O)OC)cc2occc21 (stereo not given)	0.0718%

— PubChem BioAssay AID602429 (Sanford-Burnham Center for Chemical Genomics, 2012)
